Structures are written as SMILES.

The test has as its system Plasmodium falciparum. Briefly: GSK_TCMDC: Inhibition of Plasmodium falciparum 3D7 in whole red blood cells, using parasite LDH activity as an index of growth. Test compounds present at 2uM. The class given is functional.
Regarding `COc1cc2nc(N(C)C)nc(Nc3ccc4c(cnn4Cc4ccccc4)c3)c2cc1OC`, the Inhibition (in general, the relative decrease from the control value, in per cent) is 100%. In the case of `CC(C)CCCC(C)(C)NC[C@@H](O)[C@H](Cc1ccccc1)NC(=O)c1cccc(CCC2CC2)c1`, the Inhibition is 98%. For the compound `CN(CCO)Cc1ccc(-c2ccc(NS(=O)(=O)c3cccc4cccnc34)cc2)cc1.O=C(O)C(F)(F)F`, the Inhibition stood at 99%. Next, `Cc1nc2nc(N)nc(N)c2c(C)c1Cc1c(Cl)cccc1Cl.Cl`: 94%; `CC(C)CNCc1cccc(-c2cccc(CN(CCN(C)C)C(=O)NCCc3ccccc3)c2)c1.O=C(O)C(F)(F)F`: 99%; `Oc1ccc(Cl)cc1CN1CCCC(COC(c2ccc(F)cc2)c2ccc(F)cc2)C1` (stereo unspecified): 98%. The value for `N#Cc1ccnc(-c2ccc(CNC3CCN(CC4Cn5c(=O)ccc6ccc(F)c4c65)CC3)cc2)c1.O=C(O)C(F)(F)F` (stereo unspecified) was 88%; that for `CCCN1CCc2c(sc3nc(SCC(=O)Nc4ccc(C)cc4)n(-c4ccc(C)cc4)c(=O)c23)C1` was 92%; that for `CN1CCN(c2ccnc3cc4c(cc23)N(Cc2ccccc2)CC4)CC1` was 94%. Next, `Br.Clc1ccc(-c2nc(-c3ccncc3)c[nH]2)cc1Cl`: 96%. Compound `CC(=O)Nc1ccc(C(=O)Nc2cccc(-c3cccc(-c4nc5ccccc5[nH]4)c3)c2)cn1` registered an Inhibition of 100%. In turn, `COc1ccc(-c2ccc3c(-c4ccc(F)cc4)cnc(N)c3c2)cn1` showed an Inhibition of 99%. `Cc1sc(CNCCCNc2cc(=O)c3ccccc3[nH]2)c(I)c1C.Cl` had an Inhibition of 94%. The value for `C=CCOC(=O)N1CCC(CNCc2cccc(-c3ccc(-c4nc5cccc(C)c5[nH]4)cc3)c2)C1.O=C(O)C(F)(F)F` (stereo unspecified) was 100%; that for `Cc1ccc(Nc2nccc(N(C)c3ccc4c(c3)nc(NC(=O)Cc3ccc(Cl)c(Cl)c3)n4C)n2)cc1S(N)(=O)=O.O=C(O)C(F)(F)F` was 94%; that for `Cc1cccc(-n2c(Nc3ccc(C)c(Cl)c3)nc3ccc(S(=O)(=O)NC(C)C(C)C)cc32)c1` (stereo unspecified) was 97%. The value for `Cc1ccc(NC(=O)c2ccc(CN3CCCN(Cc4cccc(O)c4)CC3)cc2)cc1F.O=C(O)C(F)(F)F` was 97%; that for `CC1(C)NC(N)=NC(=N)N1OCc1cc(Cl)cc2c1OCOC2.Cl` was 95%. Next, `CC1(CCc2ccccc2)N=C(N)N=C(N)C1c1ccc(Cl)c(Cl)c1.Cl` (stereo unspecified): 98%; `Cc1ccc(CNC(=O)[C@H](Cc2ccccc2)Nc2cc(C)nc(NCCc3ccc(F)cc3)n2)cc1.O=C(O)C(F)(F)F`: 98%.

Consider `COc1ccccc1CCNc1nc(C)cc(N[C@@H](CC(C)C)C(=O)Nc2ccccc2)n1.O=C(O)C(F)(F)F`, for which the Inhibition amounted to 100%.

In turn, `CCCCOc1c(CCNCCCCNCCc2cc(F)c3ccccc3c2OCCCC)cc(F)c2ccccc12.CS(=O)(=O)O` showed an Inhibition of 96%. Compound `COc1ccc(Nc2nccc(-c3ccc(NC(=O)c4cc5cc(F)ccc5[nH]4)cc3)n2)cc1` yielded an Inhibition of 91%. The value for `Cc1cc(N[C@@H](CC(C)C)C(=O)NCc2cccc(F)c2)nc(NCC2CCCCC2)n1.O=C(O)C(F)(F)F` was 99%. With `FC(F)(F)c1ccc(CNCC2CCN(Cc3ccc4c(c3)OCO4)CC2)cc1.O=C(O)C(F)(F)F`, the Inhibition turned out to be 80%. The compound `CC(C)(C)c1ccc2[nH]c(-c3ccc(C(=O)NCCCc4ccccc4)cc3)nc2c1` displayed an Inhibition of 95%. The value for `CCCN(CCC)C(=O)c1cc(C(=O)N[C@@H](Cc2ccccc2)[C@H](O)CNC(C)(C)c2cccc(C(F)(F)F)c2)cc(N2CCCCS2(=O)=O)c1` was 99%. The value for `CN(C)CCOC(=O)C1(O)CCC2CC1C2(C)C.Cl` (stereo unspecified) was 95%; that for `CC(C)C[C@@H](/C=N/N1CCOC1=O)NC(=O)[C@H](CC(C)C)NC(=O)c1ccc(F)cc1` was 85%. Next, `COCCCN=C(S)NN=C(C)c1ccccn1`: 100%; `CCCCCCCN(Cc1ccc(OC(C)(C)C(=O)OCC)cc1)C(=O)Nc1ccccc1OCC`: 93%; `C=Cc1ccc(-c2c(C)[nH]c(C)c(Br)c2=O)cc1`: 98%. Compound `Cc1cc(NC(=O)c2ccco2)ccc1OC1CCN(Cc2ccc(C#N)cc2)CC1.O=C(O)C(F)(F)F` showed an Inhibition of 92%.

Regarding `O=C(O)C(F)(F)F.c1cc(CNCc2ccc3c(c2)OCO3)cc(-c2cccc(CNc3ccc4ncccc4c3)c2)c1`, the Inhibition is 98%. Next, `CC(=O)N1Cc2ccccc2C1=O`: 97%; `NS(=O)(=O)c1cccc(-c2ccc3nccc(-c4cccc(S(N)(=O)=O)c4)c3c2)c1`: 98%.

(Values after ChEMBL document CHEMBL1157539, “Thousands of chemical starting points for antimalarial lead identification” (Nature, 2010).)
